# Measurements reported in PubChem BioAssay (Tox21).
# Values joined by “and” are separate entries in the source; they are usually repeats but may differ in a detail not shown here. Equal entries are not always repeated. Inconclusive results are not listed. A call without a number means that no potency is given here. More than one record can exist for a structure, and the calls need not agree. Active and inactive are the calls of the source. Calls come from the whole dose curve; as a rule, active = well fitted curve in the direction sought with a large enough effect in the repeat runs; inconclusive = weak or mixed curves; inactive = no such curve, though single readings can be large; an effect the other way counts as inactive or inconclusive.
# Experiments:
# [1] = A CellTox Green Cytotoxicity Assay to monitor cytotoxicity in HEK293 cells - 40 hour (AID 1224871); details: CellTox Green fluorescence; series mostly up to 76.8 µM; note: nearly all actives have a fitted effect of over 45% in size; note: potency is the fitted concentration of half-maximal effect
# Procedure, shortened: (§1)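 Cells (HEK293, 600/well) and dye reagent are dispensed together. After 5 h at 37 C, 23 nL compound is pinned in. Plates stay at 37 C for 40 h with fluorescence read at 0h, 8h, 16h, 24h, 32h and 40h.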
# [2] = qHTS RealTime-Glo MT Cell Viability Assay in HEK293 cells - 16 hour (AID 1224872); details: RealTime-Glo luminescence; series mostly up to 76.8 µM; note: nearly all actives have a fitted effect of over 50% in size; note: potency is the fitted concentration of half-maximal effect
# Procedure, shortened: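 Reads taken at 0, 8, 16, 24, 32 and 40 h from the same wells. HEK293 cells (600/well) carried RealTime-Glo reagents from seeding, with compound added after a 5 h settle at 37 C.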
# [3] = qHTS RealTime-Glo MT Cell Viability Assay in HEK293 cells - 40 hour (AID 1224874); details: RealTime-Glo luminescence; max response: stronger effect = lower value; note: nearly all actives have a fitted effect of over 50% in size; note: potency is the fitted concentration of half-maximal effect
# Procedure, shortened: (§2)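 Real-time viability in HEK293: signal arises when living cells convert a prosubstrate for NanoLuc in the medium, so luminescence tracks viable cell number. Compound (23 nL, DMSO) added 5 h post-seeding; kinetic reads at 0–40 h, 37 C.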
# [4] = A CellTox Green Cytotoxicity Assay to monitor cytotoxicity in HEK293 cells - 24 hour (AID 1224875); details: CellTox Green fluorescence; series mostly up to 76.8 µM; note: nearly all actives have a fitted effect of over 45% in size
# Procedure, shortened: as §1
# [5] = A CellTox Green Cytotoxicity Assay to monitor cytotoxicity in HepG2 cells - 16 hour (AID 1224876); details: CellTox Green fluorescence; series mostly up to 76.8 µM; note: nearly all actives have a fitted effect of over 45% in size; note: potency is the fitted concentration of half-maximal effect
# Procedure, shortened: (§3)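 Cells and non-lytic dye reagent are dispensed together (600 HepG2 cells/well) and incubated 5 h before DMSO compound transfer. Kinetic fluorescence is then recorded in the same wells during 40 h at 37 C.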
# [6] = qHTS RealTime-Glo MT Cell Viability Assay in HepG2 cells - 32 hour (AID 1224877); details: RealTime-Glo luminescence; series mostly up to 76.8 µM; note: nearly all actives have a fitted effect of over 55% in size; note: potency is the fitted concentration of half-maximal effect
# Procedure, shortened: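 HepG2 suspension premixed with RealTime-Glo reagents is plated at 600 cells per well and left 5 h at 37 C/5% CO2. Compounds in DMSO then go in, and bioluminescence reflecting viable cell number is recorded over 40 h.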
# [7] = A CellTox Green Cytotoxicity Assay to monitor cytotoxicity in HepG2 cells - 40 hour (AID 1224879); details: CellTox Green fluorescence; series mostly up to 76.8 µM; note: nearly all actives have a fitted effect of over 40% in size; note: potency is the fitted concentration of half-maximal effect
# Procedure, shortened: as §3
# [8] = qHTS RealTime-Glo MT Cell Viability Assay in HEK293 cells - 0 hour (AID 1224880); details: RealTime-Glo luminescence; series mostly up to 76.8 µM; note: top concentration of the series differs between compounds; nearly all actives have a fitted effect of over 45% in size
# Procedure, shortened: as §2
# [9] = A CellTox Green Cytotoxicity Assay to monitor cytotoxicity in HepG2 cells - 24 hour (AID 1224878); details: CellTox Green fluorescence; series mostly up to 76.8 µM; note: nearly all actives have a fitted effect of over 45% in size
# Procedure, shortened: as §3
# [10] = qHTS RealTime-Glo MT Cell Viability Assay in HepG2 cells - 8 hour (AID 1224873); details: RealTime-Glo luminescence; series mostly up to 76.8 µM; note: nearly all actives have a fitted effect of over 55% in size
# Procedure, shortened: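 Real-time viability: cells seeded at 600 per well together with NanoLuc and cell-permeant prosubstrate, compounds added after 5 h incubation. Luminescence tracked at 0, 8, 16, 24, 32 and 40 h of exposure.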
SMILES,Potency [1],Potency [2],max response [3],Potency [4],Potency [5],Potency [6],Potency [7],Potency [8],Potency [9],Potency [3],Potency [10],cytotoxicity increase [1],cytotoxicity increase [7]
Cc1ccc(Cl)cc1,inactive,inactive,3.18% (inactive) and 19.9% (inactive),inactive,inactive,inactive,inactive,inactive,–,–,–,–,–
O=[N+]([O-])c1cc(C(F)(F)F)ccc1Cl,inactive,inactive,-1.22% (inactive) and -0.472% (inactive),inactive,inactive,inactive,inactive,inactive,inactive,–,–,–,–
CCCOCC(C)O (configuration not stated),inactive,inactive,6.7% (inactive) and -0.928% (inactive),inactive,inactive,inactive,inactive,inactive,inactive,–,–,–,–
CC(CN1c2ccccc2Sc2ccccc21)N(C)C (configuration not stated),54.9 µM (active) and inactive,39.3 µM (active) and 30.9 µM (active),–,–,inactive and 43.6 µM (active),inactive and 49 µM (active),55.5 µM (active) and 49 µM (active) and 23.9 µM (active),inactive,–,39.3 µM (active) and 43.6 µM (active) and 6.01 µM (active),–,–,–
C=CC(C)(C)C,inactive,inactive,1.9% (inactive) and -10.6% (inactive),inactive,inactive,inactive,–,inactive,–,–,–,–,–
CCc1cccc(CC)c1N,inactive,inactive,1.74% (inactive) and 8.01% (inactive),inactive,inactive,inactive,–,inactive,inactive,–,–,–,–
CC(=O)c1nccs1,inactive,inactive,1.39% (inactive) and 3.29% (inactive),inactive,inactive,inactive,–,inactive,inactive,–,–,–,–
CC(COCC(C)OC(=O)c1ccccc1)OC(=O)c1ccccc1 (configuration not stated),inactive,–,–,inactive,inactive,inactive,inactive,inactive,inactive,–,inactive,–,–
CC(C)=CCC/C(C)=C/C=O,inactive,inactive,4.59% (inactive) and 11.5% (inactive),inactive,inactive,inactive,inactive,inactive,–,–,–,–,–
CCCCCC(C)=O,inactive,inactive,0.796% (inactive) and 0.918% (inactive),inactive,inactive,inactive,inactive,inactive,inactive,–,–,–,–
OCc1ccc(Cl)cc1Cl,inactive,inactive,3.27% (inactive) and 4.82% (inactive),inactive,inactive,inactive,–,inactive,–,–,–,–,–
CCCCC(=O)O,inactive,inactive,6.05% (inactive) and 6.12% (inactive),inactive,inactive,inactive,inactive,inactive,inactive,–,–,–,–
CCCCCCCC(=O)O,inactive,inactive,3.06% (inactive) and 7% (inactive),inactive,inactive,inactive,–,inactive,inactive,–,–,–,–
C=C(C)CC(C)(C)C,inactive,inactive,7.8% (inactive) and -7.58% (inactive),inactive,inactive,inactive,inactive,inactive,inactive,–,–,–,–
O=Cc1ccc(CO)o1,inactive,inactive,-0.203% (inactive) and -12.4% (inactive),inactive,inactive,inactive,inactive,inactive,inactive,–,–,–,–
CC(=O)OC/C=C(\C)CCC=C(C)C,inactive,inactive,-1.95% (inactive) and 0.392% (inactive),inactive,inactive,inactive,inactive,inactive,inactive,–,–,–,–
CC(C)c1ccc(C(C)C)cc1,inactive,inactive,6.04% (inactive) and 0.0055% (inactive),inactive,inactive,inactive,inactive,inactive,inactive,–,–,–,–
Nc1cccc(C(F)(F)F)c1,inactive,inactive,3.13% (inactive) and 0.276% (inactive),inactive,inactive,inactive,inactive,inactive,–,–,–,–,–
Cc1ccccc1Cl,inactive,inactive,1.86% (inactive),inactive,inactive,inactive,–,inactive,inactive,–,–,–,–
CC(=O)CC(=O)N(C)C,inactive,inactive,0.701% (inactive) and 6.53% (inactive),inactive,inactive,inactive,inactive,inactive,inactive,–,–,–,–
CC(=O)Nc1ccc(CC(=O)O)cc1,inactive,inactive,-18.8% (inactive) and 1.34% (inactive),inactive,inactive,inactive,inactive,inactive,–,–,–,–,–
O=C(c1ccccc1)c1ccc(O)c(O)c1O,inactive,inactive,-18.4% (inactive),inactive,inactive,inactive,inactive,inactive,–,–,–,–,–
COc1ccc2cc3[n+](cc2c1OC)CCc1cc2c(cc1-3)OCO2,22 µM (active) and 19 µM (active),4.4 µM (active),–,inactive,inactive,inactive,inactive,inactive,inactive,4.4 µM (active) and 9.52 µM (active),–,–,–
C[Si](C)(C)N[Si](C)(C)C,inactive,inactive,2.88% (inactive) and 0.469% (inactive),inactive,inactive,inactive,inactive,inactive,–,–,–,–,–
CCCCCCCCCCCCCC(=O)O,inactive,inactive,-22.5% (inactive) and -9.69% (inactive),inactive,inactive,inactive,inactive,inactive,inactive,–,–,–,–
CC(=O)OC(C)(C)C1CC=C(C)CC1 (configuration not stated),inactive,inactive,3.8% (inactive) and -15.5% (inactive),inactive,inactive,inactive,inactive,inactive,–,–,–,–,–
Cc1cc(C)cc(O)c1,inactive,inactive,6.28% (inactive) and 8.82% (inactive),inactive,inactive,inactive,inactive,inactive,inactive,–,–,–,–
CCCCCCCCC(=O)O,inactive,inactive,1.64% (inactive) and 2.96% (inactive),inactive,inactive,inactive,inactive,inactive,inactive,–,–,–,–
CCCCCCCCCCCC(=O)N(C)CC(=O)O,–,inactive,1.1% (inactive) and -15.4% (inactive),inactive,inactive,inactive,–,inactive,inactive,–,–,3.46% [at 6.97 µM] (inactive),1.38% [at 6.97 µM] (inactive)
COc1ccc([C@@H]2CC(=O)c3c(O)cc(O[C@@H]4O[C@H](CO[C@@H]5O[C@@H](C)[C@H](O)[C@@H](O)[C@H]5O)[C@@H](O)[C@H](O)[C@H]4O)cc3O2)cc1OC,inactive,inactive,14.9% (inactive) and 7.9% (inactive),inactive,inactive,inactive,inactive,inactive,inactive,–,–,–,–
